Measured values as given in PubChem BioAssay (NCI).
Several values for one entry are separate records, joined by “and”; a condition that tells them apart may be missing. Identical values can stand only once. About 83,000 compounds went through this panel and 20% of them were active in at least one assay; those are over-represented in the sample as a whole.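 Each cell line was grown in a 96-well plate and treated with one concentration of compound for 48 hours. Values below 10 were considered active.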 Activity calls are given as the source filed them.

These molecules were tested on MDA-MB-435 melanoma (assay: NCI-60 one-dose screen, 48 h (100 = growth as untreated, 0 = no growth, -100 = all killed)). Details: 10 µM unless noted.
Procedure: Growth inhibition of the MDA-MB-435 human Melanoma tumor cell line is measured as a screen for anti-cancer activity. Cells are grown in 96 well plates and exposed to the test compound for 48 hours. Compounds are tested at a single concentration, which is 10^-5 M for most compounds. The reported endpoint is percent growth (GI% or GIPRCNT), where numbers from 0 - 100% represent growth inhibition, and numbers from -100% - 0 represent cell death. For example, a value of 40 represents 60% growth inhibition. A value of 0 means no net growth occurred over the course of the experiment. A value of -40 indicates 40% of cells at the beginning of the experiment died by the end of the experiment. A value of -100 means all cells are dead at the end of the experiment.
NCI-60 Human Tumor Cell Lines Screen was performed using the standard one-dose NCI protocol, which is described in more detail at https://dtp.cancer.gov/discovery_development/nci-60/default.htm.
Compounds with GIPRCNT values below 10 were considered active. Activity score was based on GIPRCNT using the following formula: […]
Score is 0 for GIPRCNT values of 100 or above, 50 for GIPRCNT values of 0, and 100 for GIPRCNT values of -100.
With `CC[C@H](C)[C@H]1O[C@]2(C=C[C@@H]1C)C[C@@H]1C[C@@H](C/C=C(\C)[C@@H](O[C@H]3C[C@H](OC)[C@@H](O[C@H]4C[C@H](OC)[C@@H](NC)[C@H](C)O4)[C@H](C)O3)[C@@H](C)/C=C/C=C3\CO[C@@H]4[C@H](O)C(C)=C[C@@H](C(=O)O1)[C@]34O)O2` the growth was -83.4% (active). In the case of `Cc1cc(N(CCCl)CCCl)ccc1C=Nc1ccc(-c2csc(-c3ccccc3)n2)cc1`, the growth is reported as 95.2% (inactive). `OCCN=Cc1c[nH]c2ccccc12` was tested, and the growth was 103% (inactive). In the case of `Oc1ccc(O)c(Cl)c1`, the growth is reported as 102% (inactive) and 109% (inactive). For `COc1ccn(C)c(=O)c1C#N`, the growth was 107% (inactive). With `COCC1OC2OC3C(COC)OC(OC4C(COC)OC(OC5C(COC)OC(OC6C(COC)OC(OC7C(COC)OC(OC8C(COC)OC(OC1C(O)C2O)C(O)C8O)C(O)C7O)C(O)C6O)C(O)C5O)C(O)C4O)C(O)C3O` (stereo not given) (tested in a mixture with another compound) the growth was 117% (inactive). With `CC1(C)N=C(N)N=C(N)N1c1ccc(CCC(=O)Nc2ccc(S(=O)(=O)F)cc2)cc1` the growth was 20.8% (inactive). With `COc1ccc(N)cc1OC` the growth was 103% (inactive). In the case of `C#COc1cccc(Nc2ncnc3cc(NC(=O)CF)ccc23)c1`, the growth is reported as -34.2% [6.25 µM] (active). `CCCC[C@H]1C(=O)O[C@H](C)[C@H](NC(=O)c2cccc(NC=O)c2O)C(=O)O[C@@H](C)[C@@H]1OC(=O)CC(C)C` was tested, and the growth was 39% (inactive). With `CCOC(=O)c1ccccc1C(=O)OCC` the growth was 91.5% (inactive). For `Cc1ccc(NC2=N[C@]34CC(=O)CC[C@]3(C)[C@H]3CC[C@]5(C)C(=O)CC[C@H]5[C@@H]3C[C@@H]4S2)c(C)c1`, the growth was 16.9% (inactive). `ClCc1ccc(Cl)c(Cl)c1` was tested, and the growth was 106% (inactive). For `CC/C(=C(\c1ccc(OCCN2CCOCC2)cc1)c1ccc(OC(=O)Cc2ccccc2)cc1)c1ccc(Cl)cc1`, the growth was 107% (inactive). `Cc1cc2c(cc1-c1ccnc(/C=C/C(=O)O)c1)C(C)(C)CCC2(C)C` was tested, and the growth was 92.5% (inactive). For `O=C1NC(=O)C(=C/C=C/c2ccccc2)C(=O)N1`, the growth was 3.9% (active). `CN1CCc2cc3c(cc2C1O)OCO3` (stereo not given) was tested, and the growth was 37.8% (inactive) and 102% (inactive). `C(=NC1CCCCC1)=NC1CCCCC1` was tested, and the growth was 101% (inactive) and 88.4% (inactive). In the case of `CC[C@H](CC[C@@H](C)[C@H]1CC[C@H]2[C@@H]3CC[C@H]4C[C@]5(CC[C@]4(C)[C@H]3CC[C@]12C)OO[C@](C)(C(F)(F)F)O5)C(C)C`, the growth is reported as 96.9% (inactive). For `O=C(O)c1ccc(=O)[nH]c1`, the growth was 106% (inactive) and 103% (inactive). In the case of `C/C(=C(\c1ccc(OCCN2CCOCC2)cc1)c1ccc(OC(=O)Cc2ccccc2)cc1)c1ccc(Cl)cc1`, the growth is reported as 91.4% (inactive). With `CC1=CC(=Nc2ccc(N(CCCl)CCCl)cc2)C=C(C)C1=O` the growth was 35.4% (inactive). In the case of `CCCCCCCCCCCCCCCCCC1OCC(COC(=O)O[C@@H](C(=O)O[C@H]2C[C@@]3(O)[C@@H](OC(=O)c4ccccc4)[C@@H]4[C@]5(OC(C)=O)CO[C@@H]5C[C@H](O)[C@@]4(C)C(=O)[C@H](OC(C)=O)C(=C2C)C3(C)C)[C@@H](NC(=O)c2ccccc2)c2ccccc2)O1` (stereo not given in full), the growth is reported as -71.2% (active). With `CO[C@@H]([CH2][Hg][O]C(=O)c1ccccc1)[C@@H]([CH2][Hg][O]C(=O)c1ccccc1)OC` the growth was 104% (inactive). For `Nc1c(Cl)c(Cl)nc(C(=O)O)c1Cl`, the growth was 106% (inactive). In the case of `O=c1[nH]c(=O)[nH]c(=O)[nH]1`, the growth is reported as 114% (inactive). With `O=C(Cc1ccccc1)NC(O)C(Cl)(Cl)Cl` (stereo not given) the growth was 109% (inactive). For `O=C(CBr)OCCOC(=O)CBr`, the growth was 91.6% (inactive). With `Nc1ccc2c(c1)Cc1cc(N)ccc1-2` the growth was 91.8% (inactive). In the case of `CC(=O)Cc1ccc2c(c1)OCO2`, the growth is reported as 105% (inactive). `CC(=O)C(N)Cc1ccccc1` (stereo not given) was tested, and the growth was 102% (inactive). In the case of `CC1=C2[C@H]3OC(=O)[C@@H](C)[C@@H]3CC[C@@]2(C)C=CC1=O`, the growth is reported as 115% (inactive). `CCN1C(=O)CC(=O)N(CC)C1=S` was tested, and the growth was 105% (inactive). In the case of `Oc1ccccc1C=NCCN=Cc1ccccc1O`, the growth is reported as 108% (inactive). For `O=C1c2ccccc2C(=O)N1N1CC1c1ccccc1` (stereo not given), the growth was 102% (inactive). For `COC[C@H]1OC(=O)c2coc3c2[C@@]1(C)C1=C(C3=O)[C@@H]2CCC(=O)[C@@]2(C)C[C@H]1OC(C)=O`, the growth was 60.3% (inactive). With `COc1cc(C=C2C(=O)NC(=O)NC2=O)ccc1O` the growth was 101% (inactive). For `CCCCCCCCCCCCCCCCCCn1cc[n+](C)c1`, the growth was -56.4% (active) and -70.8% (active). With `O=C(O)C(Br)CBr` (stereo not given) the growth was 103% (inactive). `CN1CCC2(CC1)C(C#N)C(=O)NC(=O)C2C#N` (stereo not given) was tested, and the growth was 97.6% (inactive).
